By AC50 is commonly meant the concentration at which the activity in the assay is half-maximal.

Here are results for 14 compounds from PubChem BioAssay (EPA / NIEHS).

Values joined by “and” are separate entries in the source; they are usually repeats but may differ in a detail not shown here. Equal entries are not always repeated. Where a structure was tested more than once in an assay, its records may differ in their call. Active and inactive are the calls of the source. The calls were made as follows: active = hit-call score of the fitted dose curve at least 0.9, where 1 is the maximum; inactive = score below 0.9.

Read-out in experiment [1]: Intercellular Adhesion Molecule 1 (ICAM1), ICAM1 (gene 3383)
Kind of experiment: BSK_hDFCGF_ICAM1: BioMAP Diversity Plus: hDFCGF Assay for Intercellular Adhesion Molecule 1 (ICAM1) Biomarker Activity (AID 2284287). Particulars: primary human foreskin fibroblasts. The procedure, abridged:
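ICAM-1 ELISA readout 24 h after dosing, DMSO as baseline, in human dermal foreskin fibroblast cultures. Cytotoxicity checked in parallel wells by SRB staining (0.1% SRB, 10% TCA fixation, 560 nm).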

Read-out in another experiment: CD40, CD40 (gene 958)
Kind of experiment: BSK_IMphg_CD40: BioMAP Diversity Plus: IMphg Assay for CD40 Biomarker Activity (AID 2284288). Particulars: primary human endothelial cells with macrophages. The essentials:
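ELISA read-out of cell-surface CD40 at 24 h in human venular endothelial cell/macrophage co-cultures. Activity fitted in the positive direction against DMSO; parallel SRB staining (560 nm) gauges overt cytotoxicity.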

Read-out in experiment [2]: TIMP metallopeptidase inhibitor 2 (TIMP2), TIMP2 (gene 7077)
The experiment in a line: BSK_hDFCGF_TIMP2: BioMAP Diversity Plus: hDFCGF Assay for TIMP metallopeptidase inhibitor 2 (TIMP2) Biomarker Activity (AID 2284289). Particulars: primary human foreskin fibroblasts. The essentials:
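Primary human foreskin fibroblasts in the hDFCGF system, dosed for 24 h; TIMP-2 level measured by ELISA, fitted in the positive direction against DMSO; cytotoxicity checked in parallel by sulforhodamine B total protein staining.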

Read-out in experiment [3]: Interleukin-1 alpha (IL1a), IL1A (gene 3552)
The experiment in a line: BSK_IMphg_IL1a: BioMAP Diversity Plus: IMphg Assay for Interleukin-1 alpha (IL1a) Biomarker Activity (AID 2284290). Particulars: primary human endothelial cells with macrophages. The essentials:
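IL-1α is quantified by ELISA at 24 h in the endothelial/macrophage IMphg co-culture, with gain of signal fitted relative to DMSO. Parallel SRB total-protein staining flags overt toxicity.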

Read-out in experiment [4]: E-selectin (Homo sapiens) (UniProt P16581)
Kind of experiment: BSK_IMphg_ESelectin: BioMAP Diversity Plus: IMphg Assay for Eselectin Biomarker Activity (AID 2284291). As to conditions: primary human endothelial cells with macrophages. The procedure, abridged:
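Analysed against DMSO baseline in the positive fitting direction, this endpoint is an ELISA read of E-selectin. It comes from human venular endothelial cells co-cultured with macrophages, sampled 24 h post-dose.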

Experiment [5] is described as follows: BSK_IMphg_SRB: Viability Assessment in the BioMAP Diversity Plus: IMphg Assay (AID 2284292).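 Also: measured one day after compound addition.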 As to conditions: primary human endothelial cells with macrophages. The procedure, abridged:
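SRB viability endpoint: cultures of human endothelial cells plus macrophages fixed with 10% TCA, stained with 0.1% SRB, read at 560 nm 24 h post-dosing. Only gain-of-signal fitted, relative to DMSO.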

Read-out in experiment [6]: Macrophage colony-stimulating factor (MCSF), CSF1 (gene 1435)
The experiment in a line: BSK_IMphg_MCSF: BioMAP Diversity Plus: IMphg Assay for Macrophage colony-stimulating factor (MCSF) Biomarker Activity (AID 2284293). As to conditions: primary human endothelial cells with macrophages. The essentials: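 M-CSF was measured by ELISA in human venular endothelial cell/macrophage co-cultures dosed for 24 hours. Sulforhodamine B staining of parallel cultures assessed cytotoxicity; data fitted against DMSO baseline.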

Read-out in experiment [7]: Interleukin-10 (IL10), IL10 (gene 3586)
The experiment in a line: BSK_IMphg_IL10: BioMAP Diversity Plus: IMphg Assay for Interleukin-10 (IL10) Biomarker Activity (AID 2284294). Particulars: primary human endothelial cells with macrophages. The essentials:
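IL-10 read by ELISA after 24 h chemical exposure of primary human venular endothelial cell/macrophage cocultures, with DMSO as baseline. Parallel SRB staining (560 nm) gauged overt cytotoxicity.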

Experiment [8] can be described thus: BSK_IMphg_SRB.Mphg: Macrophage Viability Assessment in the BioMAP Diversity Plus: IMphg Assay (AID 2284295). Particulars: primary human endothelial cells with macrophages. The essentials:
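Cytotoxicity read-out: parallel cultures fixed with 10% TCA, stained with 0.1% sulforhodamine B, read at 560 nm. System combines venular endothelium and macrophages; sampled 24 h post-dosing, fitted positively relative to DMSO control.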

Read-out in experiment [9]: Thrombomodulin, THBD (gene 7056)
Kind of experiment: BSK_LPS_Thrombomodulin: BioMAP Diversity Plus: LPS Assay for Thrombomodulin Biomarker Activity (AID 2284296). As to conditions: primary human HUVEC with PBMC. The essentials: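 Thrombomodulin on the surface of LPS-activated endothelial/PBMC co-cultures was quantified by ELISA at 24 hours post-dosing, with DMSO as baseline. Parallel SRB total-protein staining flagged overt cytotoxicity.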

Sequence of E-selectin (Homo sapiens) (P16581 whole entry, looked up): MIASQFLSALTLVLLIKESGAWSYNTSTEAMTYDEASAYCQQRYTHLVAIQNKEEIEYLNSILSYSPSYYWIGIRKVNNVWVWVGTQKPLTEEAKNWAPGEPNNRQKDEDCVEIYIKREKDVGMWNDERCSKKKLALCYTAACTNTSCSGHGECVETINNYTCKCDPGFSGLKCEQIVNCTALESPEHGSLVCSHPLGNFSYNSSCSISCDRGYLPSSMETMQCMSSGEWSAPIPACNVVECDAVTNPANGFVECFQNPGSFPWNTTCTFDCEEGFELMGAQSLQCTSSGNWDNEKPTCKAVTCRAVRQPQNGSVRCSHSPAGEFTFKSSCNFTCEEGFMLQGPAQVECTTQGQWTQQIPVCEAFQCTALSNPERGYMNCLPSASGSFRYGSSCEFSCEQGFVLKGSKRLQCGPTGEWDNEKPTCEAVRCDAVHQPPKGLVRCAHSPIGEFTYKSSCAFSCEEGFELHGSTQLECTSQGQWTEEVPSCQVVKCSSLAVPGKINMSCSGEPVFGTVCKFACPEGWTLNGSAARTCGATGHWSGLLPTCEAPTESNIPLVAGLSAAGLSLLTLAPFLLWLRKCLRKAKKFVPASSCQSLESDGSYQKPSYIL

As for `OCC(F)(F)C(F)(F)C(F)(F)C(F)(F)C(F)(F)C(F)(F)F`, the outcome in experiment [1] was “inactive”; with CD40, CD40 (gene 958) it was “inactive”; in [2] it was “inactive”; in experiment [3] it was “inactive”; in experiment [4], “inactive”; in experiment [5] it was “inactive”. Moreover, the outcome in experiment [6], in [7], in experiment [8] and in experiment [9] was inactive. Moreover, the AC50 in experiment [2] was 42.2 µM (active); in experiment [8] it was 21.6 µM (active).
Consider `O=C(O)C(F)(F)C(F)(F)C(F)(F)C(F)(F)C(F)(F)C(F)(F)C(F)(F)C(F)(F)C(F)(F)C(F)(F)C(F)(F)C(F)(F)F`, for which the AC50 in experiment [1] is 8.71 µM (active); with CD40, CD40 (gene 958), 13.3 µM (active) and 16.4 µM (active). For the same compound, the outcome in experiment [1], in experiment [2], in experiment [3], in experiment [4], in [5] and in experiment [6] was inactive. Moreover, the result in experiment [7], in experiment [8] and in experiment [9] was inactive.
As to `C=CC(F)(F)C(F)(F)C(F)(F)C(F)(F)C(F)(F)C(F)(F)C(F)(F)C(F)(F)C=C`, the outcome is “inactive” in [1]; “inactive” in the experiment with CD40, CD40 (gene 958); “inactive” in [2]; “inactive” in [3]; “inactive” in experiment [4]; “inactive” in experiment [5]. Also, the outcome in experiment [6], in experiment [7], in [8] and in experiment [9] was inactive.
With `C=CC(F)(F)C(F)(F)C(F)(F)C(F)(F)C(F)(F)C(F)(F)C(F)(F)C(F)(F)F`, the outcome in [1] is “inactive”; in the experiment with CD40, CD40 (gene 958), “inactive”; in [2] it was “inactive”; in [3], “inactive”; in [4], “inactive”; in [5], “inactive”. Besides, the outcome in experiment [6], in experiment [7], in experiment [8] and in experiment [9] was inactive.
As for `Cc1ccc(S(=O)(=O)OCC(F)(F)C(F)(F)C(F)(F)C(F)(F)C(F)(F)C(F)F)cc1`, the outcome was “inactive” in [1]; “inactive” with CD40, CD40 (gene 958); “inactive” in experiment [2]; “inactive” in [3]; “inactive” in experiment [4]; “inactive” in [5]. Besides, the result in experiment [6], in experiment [7], in experiment [8] and in experiment [9] was inactive.
Turning to `O=S(=O)(OCCOC(F)(F)F)C(F)(F)F`, the outcome is “inactive” in experiment [1]; “inactive” in the experiment with CD40, CD40 (gene 958); “inactive” in experiment [2]; “inactive” in experiment [3]; “inactive” in experiment [4]; “inactive” in [5]. The result in [6], in experiment [7], in experiment [8] and in experiment [9] was inactive.
Turning to `FC(F)(F)C(F)(F)C(F)(F)CI`, the outcome in [1] was “inactive”; with CD40, CD40 (gene 958), “inactive”; in experiment [2], “inactive”; in experiment [3], “inactive”; in experiment [4], “inactive”; in experiment [5] it was “inactive”. The outcome in experiment [6], in [7], in [8] and in experiment [9] was inactive. For the same compound, the AC50 in experiment [9] is 1.34 µM (active).
With `FC(F)(F)C(F)(F)C(F)(F)N(C(F)(F)C(F)(F)C(F)(F)F)C(F)(F)C(F)(F)C(F)(F)F`, the outcome in experiment [1] was “inactive”; with CD40, CD40 (gene 958), “inactive”; in experiment [2], “inactive”; in experiment [3] it was “inactive”; in experiment [4], “inactive”; in [5] it was “inactive”. For the same compound, the result in experiment [6], in experiment [7], in experiment [8] and in experiment [9] was inactive.
Consider `CC(C)(C)C(=O)CC(=O)C(F)(F)C(F)(F)C(F)(F)F`, for which the outcome in experiment [1] is “inactive”; in the experiment with CD40, CD40 (gene 958) it was “inactive”; in experiment [2], “inactive”; in [3], “inactive”; in [4], “inactive”; in experiment [5], “inactive”. The outcome in experiment [6], in experiment [7], in experiment [8] and in [9] was inactive.
`OCC(F)(F)C(F)(F)C(F)(F)F`: the outcome is “inactive” in experiment [1]; “inactive” in the experiment with CD40, CD40 (gene 958); “inactive” in experiment [2]; “inactive” in experiment [3]; “inactive” in experiment [4]; “inactive” in experiment [5]. Also, the outcome in experiment [6], in [7], in experiment [8] and in experiment [9] was inactive.
For the compound `O=C(O)C(F)(F)C(F)(F)C(F)(F)C(F)(F)F`, the outcome in [1] was “inactive”; with CD40, CD40 (gene 958), “inactive”; in experiment [2], “inactive”; in [3] it was “inactive”; in [4], “inactive”; in [5] it was “inactive”. For the same compound, the result in experiment [6], in experiment [7], in [8] and in experiment [9] was inactive.
For the compound `O=C(O)C=C(C(F)(F)F)C(F)(F)F`, the outcome in [1] is “inactive”; with CD40, CD40 (gene 958) it was “inactive”; in experiment [2], “inactive”; in experiment [3] it was “inactive”; in [5] it was “inactive”; in experiment [6] it was “inactive”. Moreover, the result in experiment [8] and in experiment [9] was inactive. The AC50 was 20.2 µM (active) and 18 µM (active) in [4]; 12.8 µM (active) and 11.3 µM (active) in experiment [7]; 1.97 µM (active) in experiment [9].
For the compound `CCCCCCCCC(F)(F)C(F)(F)C(F)(F)C(F)(F)C(F)(F)C(F)(F)F`, the outcome was “inactive” in experiment [1]; “inactive” with CD40, CD40 (gene 958); “inactive” in [2]; “inactive” in [3]; “inactive” in [4]; “inactive” in experiment [5]. The outcome in experiment [6], in [7], in experiment [8] and in experiment [9] was inactive.
In the case of `CCCCCCOC(=O)c1ccccc1O`, the AC50 is 37.9 µM (active) and 29.9 µM (active) in experiment [1]; 31.2 µM (active) and 20.2 µM (active) in experiment [2]. In experiment [9], the outcome was inactive.
